Measured values from the supplement of paper PMC6555819.

Assays:
Experiment in all cases: PBM binding z-score (relative to random genomic background probes); higher = stronger binding; sequences stand for … in GC…GCGATTGACAGCGTAGAATGAAGG
[1] = system: RARb homodimer (NR concentration 270 nM)
How it was run: (§1)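 Custom Agilent 4×180K protein-binding microarrays carried double-stranded probes. Their 34-nt variable regions held direct-repeat seeds, single-nucleotide variants, half-site ablations and random human genomic background sequences. Arrays were incubated 1 h with ligand-free nuclear receptor dimers in PBS pH 7.4, 2% milk, 0.02% Triton X-100, 1 mM DTT, 0.2 mg/mL BSA and 0.4 mg/ml salmon testes DNA. Antibodies against each partner (one per run) detected binding, and scanned fluorescence was regression-normalized. Binding z-scores use random background probes as reference.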

[2] = system: RARg:RXRa (NR concentration 270 nM, RXRa partner concentration 90 nM)
How it was run: as §1

[3] = system: RARg homodimer (NR concentration 270 nM)
How it was run: as §1

[4] = system: RXRa DBDmut IVT, anti-RXR (DBD mutation: RXRa K156A/R161A, NR concentration 90 nM)
How it was run: as §1

[5] = system: RXRa homodimer (NR concentration 180 nM)
How it was run: as §1

[6] = system: THRa:RXRa (NR concentration 90 nM, RXRa partner concentration 90 nM)
How it was run: as §1

[7] = system: THRa homodimer (NR concentration 90 nM)
How it was run: as §1

[8] = system: VDR homodimer (NR concentration 270 nM)
How it was run: as §1

Row | Sequence | PBM binding z-score [1] | PBM binding z-score [2] | PBM binding z-score [3] | PBM binding z-score [4] | PBM binding z-score [5] | PBM binding z-score [6] | PBM binding z-score [7] | PBM binding z-score [8]
1 | CCAACTGGGGCATAAGGTTACCATAAGCCAGCCC | 1.68 | 1.52 | 1.12 | -0.33 | 1.24 | 1.97 | 1.29 | 0.0835
2 | TAGCCTAGGTCATGGGCCAGAATACCACGCGAAC | 2.86 | 4.27 | 4.29 | 0.064 | 3.81 | 2.89 | 1.07 | -0.109
3 | CATCAAAGTTCAACTAAGGTAACGTAAAGCACGC | 4.32 | 5.94 | 6.82 | 4.67 | 5.76 | 5.1 | 2.29 | 4.37
4 | TCATATAGGTAAATGCTAGGTGACAGTCCGATCT | 0.444 | 0.642 | 0.401 | 1.28 | 0.653 | 1.4 | 0.389 | 0.525
5 | TCTGGTAGATCAGCAGGTTAAGAAAGCTGGCCAA | -0.132 | -0.135 | -0.628 | 0.128 | 0.256 | 0.0552 | -0.418 | -0.56
6 | TAGCCTAGGTCATGAGGGCCAGTATAGTGTCGGC | 3.01 | 4.06 | 4.57 | 0.234 | 3.23 | 3.04 | 0.958 | 0.404
7 | GCTTACGGGGCAAAGGTTATAGCATGAATAGAAT | 1.58 | 3.73 | 1.43 | 1.11 | 4.42 | 1.89 | -0.425 | -0.046
8 | CCGACTGGGCCATCAGGTCATTGATATCAACGTT | 2.62 | 2.06 | 1.8 | 0.194 | 1.38 | 3.17 | 2.95 | 1.67
9 | TCTAGGAGGACACGAAAGGTCAGAGCTCGACATC | 4.84 | 4.88 | 5.11 | 1.35 | 4.21 | 3.98 | 1.4 | 0.994
10 | TCATATAGGTAAATGCTAGGTGAAAGGCCGATCT | 0.766 | 0.683 | 0.329 | 1.57 | 0.896 | 1.53 | 0.386 | 0.46
11 | TCTAGTTGCTCAAAGGTCACACACTCGAAATGCG | 5.02 | 5.93 | 5.78 | 1.88 | 6.66 | 3.76 | 1.89 | 2.12
12 | TCTTGTAGCTCAATAGAGGTTAAGAAAGTGCGCT | 0.952 | 0.354 | 0.113 | 0.261 | 0.994 | 1.27 | -0.704 | -0.137
13 | CAAACTAGGACAAGGTCAAAGTCGGTTTGTGCCA | 3.66 | 4.2 | 3.68 | 2.27 | 4.36 | 3.84 | 2.86 | 3.88
14 | TATACAGGGTCAAAGGCAAGAGTACGAATGTCGA | 3.28 | 5.58 | 5.01 | 3.09 | 6.4 | 3.48 | 1.05 | 3.39
15 | CCTACTGGACCAAAGGTCATTGATTCCAATGCTC | 4.9 | 5.27 | 4.97 | 1.85 | 6.4 | 3.46 | 1.67 | 3.18
16 | TCGAGTAGGATACCAATGGGGCATTCAGCTTTCT | -0.451 | -0.58 | -0.482 | 0.0326 | -0.263 | -1.38 | -1.03 | -1.09
17 | TGTCAAAGTTCAAAGGTAACGTAGGTATCCACAC | 4.01 | 6.19 | 6.01 | 4.14 | 7.19 | 3.05 | -0.392 | 3.97
